Bioassay records (PubChem)
The list is not random: actives were taken first. Their share in the collection is about 1.6%.
KCNQ2 pot – enhances the rat KCNQ2 potassium channel; CHO-K1 KCNQ2, FluxOR thallium flux fluorescence; stronger effect = higher value; AID 2239; 310,000 tested, 0.54% active; B-score at 10 µM;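 active = fluorescence ratio B-score at least 3 SD of library B-scores, with initial fluorescence B-score within 3 of them, cut at about 5.3 in these data; same plate scores as AID 2156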;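 also: B-score of peak minus minimum over baseline fluorescence ratio after K+ and Tl+ stimulus; positive B-score means potentiation of KCNQ2 with more thallium influx and brighter signal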
KCNQ2 block – KCNQ2 (rat) channel inhibition; B-score at 10 µM; AID 2156; O88943; 310,000 tested, 1.1% active; CHO-K1 KCNQ2, FluxOR thallium flux, 20 min; stronger effect = lower value;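 active = fluorescence ratio B-score at most minus 3 library SDs, with starting brightness B-score within 2 library SDs, cut at about -5.5 in these data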
Kir21 confirm – confirmation of mouse Kir2.1 potassium channel inhibitors; shares compounds with KCNQ2 pot; Kir2.1-expressing cells, FluxOR thallium flux fluorescence; stronger effect = lower value; Tl flux remaining, % of negative control (stronger effect = lower value), % at 10 µM; 2,300 tested, 41% active;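 active = Primary-screen hit whose thallium flux fell at least 3 control SD below untreated wells in both duplicates, with normal baseline fluorescence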;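 also: 0% = blank wells without stimulus and 100% = stimulated no-compound controls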
HEK293 ctr – parental HEK293 activity in Kir2.1 inhibitor counter-screen; shares compounds with KCNQ2 pot; parental HEK293 cells, FluxOR thallium flux fluorescence; 0% = unstimulated blank wells; FluxOR signal as % of negative control (100 = no effect), % at 10 µM; 2,300 tested, 19% active; AID 2105;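 active = dye signal at least 3 control SD above or below untreated wells in both duplicates, raw fluorescence within 3, either direction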;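 also: percent is based on the flux ratio of peak minus minimum fluorescence over baseline F0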
CHO-K1 ctr – alters thallium flux in parental CHO-K1 cells, KCNQ2 counter-screen; FluxOR thallium flux fluorescence; zero = vehicle mean+3SD, 100% = vehicle-minus-blank window; activity increase over 3SD of controls, % at 10 µM; 1,200 tested, 43% active; AID 2282; shares compounds with KCNQ2 pot;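 active = signal rise of at least 3 SD above the untreated control mean, in both duplicate wells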;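 also: counter screen of KCNQ2 potentiator hits so any rise reflects channel-independent effects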
KCNQ1 pot spec – selectivity of KCNQ2 potentiators: effect on human KCNQ1. activation over 3SD threshold, % at 10 µM. shares compounds with KCNQ2 pot. 1,200 tested, 28% active. CHO KCNQ1 stable, FluxOR thallium flux fluorescence; beyond 3SD, as % of vehicle-control signal;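 active = fluorescence ratio rise of at least 3 SD of vehicle wells above their mean, in both replicate wells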;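 also: 0% = vehicle mean plus 3 SD and 100% = vehicle minus unstimulated blank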
Target sequence (P51787 whole entry, looked up): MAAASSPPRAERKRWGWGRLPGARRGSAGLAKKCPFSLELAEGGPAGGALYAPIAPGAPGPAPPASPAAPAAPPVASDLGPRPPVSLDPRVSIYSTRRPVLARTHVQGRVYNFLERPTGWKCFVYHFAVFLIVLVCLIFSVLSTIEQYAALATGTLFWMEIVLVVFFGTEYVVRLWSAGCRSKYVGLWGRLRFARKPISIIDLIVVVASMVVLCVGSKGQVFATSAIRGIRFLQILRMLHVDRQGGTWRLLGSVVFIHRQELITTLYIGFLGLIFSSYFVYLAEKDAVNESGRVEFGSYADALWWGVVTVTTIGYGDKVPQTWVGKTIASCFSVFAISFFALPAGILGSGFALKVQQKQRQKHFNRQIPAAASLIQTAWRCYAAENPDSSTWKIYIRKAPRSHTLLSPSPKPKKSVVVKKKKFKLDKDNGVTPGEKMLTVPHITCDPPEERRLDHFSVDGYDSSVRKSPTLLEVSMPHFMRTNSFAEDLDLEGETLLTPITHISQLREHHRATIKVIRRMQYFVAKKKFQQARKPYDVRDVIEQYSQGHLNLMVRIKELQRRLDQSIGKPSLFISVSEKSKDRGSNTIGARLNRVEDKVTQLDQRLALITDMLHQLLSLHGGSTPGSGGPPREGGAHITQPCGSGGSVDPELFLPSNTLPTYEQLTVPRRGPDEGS
KCNQ2 pot confirm – rat KCNQ2 channel potentiator confirmation; shares compounds with KCNQ2 pot; CHO-KCNQ2 cells, FluxOR thallium flux fluorescence; potentiation, less the hit threshold, % at 10 µM; 1,200 tested, 68% active;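 active = fluorescence ratio rising 3 SD or more over the vehicle control mean in both replicates, plus primary screen hit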;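 also: peak minus minimum thallium fluorescence divided by baseline after K/Tl stimulus; 0% = vehicle mean plus 3 SD and 100% = vehicle minus unstimulated blank difference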
Kir21 spec – selectivity of KCNQ2 potentiators: effect on mouse Kir2.1 | shares compounds with KCNQ2 pot | 1,200 tested, 2% active | HEK293 Kir2.1, FluxOR thallium flux fluorescence | activity over 3SD threshold, % at 10 µM;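 active = fluorescence ratio rise of at least 3 SD above the vehicle-control mean, seen in both replicates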;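 also: 0% = vehicle mean plus 3 SD and 100% = vehicle minus no-stimulus blank window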
KCNQ2 W236L pot – rat KCNQ2 W236L mutant potentiation by KCNQ2 potentiators. shares compounds with KCNQ2 pot. CHO KCNQ2-W236L, automated patch clamp current. current increase over 3SD of negative controls (%), stronger effect = higher value, % at 25 µM. 940 tested, 10% active;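 active = current increase at least 3 SD of the untreated controls above them in both duplicate recordings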
Numbers without * were called inactive; i = inactive; . = no result given.

SMILES | KCNQ2 pot | KCNQ2 block | Kir21 confirm | HEK293 ctr | others
Cc1ccc(C(C(=O)NC(C)(C)C)N(Cc2ccccc2)C(=O)c2snc(C(N)=O)c2N)o1 (configuration not stated) | 0.03 | i | . | .
CCN(C)Cc1c(C(=O)N2CCc3ccccc3C2)nc2ccc(Cl)cn12 | . | i | . | .
CC(C)n1cnc2c(N(C)c3ccccc3)nc(N(CCN(C)C)Cc3ccccc3)nc21 | . | i | 48%* | i
CCOC(=O)N1CCN(CC(O)COc2ccccc2C(C)C)CC1 (configuration not stated) | 0.55 | i | . | .
CC(C)c1ccc(NC(=O)C(c2ccccc2)N(C)C(=O)c2cnccn2)cc1 (configuration not stated) | 0.26 | i | . | .
CCOC(=O)CNC(c1ccccc1)c1cc(Br)ccc1NC(C)=O (configuration not stated) | . | i | . | .
CC(NC(=O)CSc1nc2ccc(N)cc2s1)c1ccccc1 (configuration not stated) | 1.2 | i | . | .
COc1cccc(CN(C)C(=O)c2cc(-c3ccc(F)cc3)nc3ccccc23)c1 | . | i | . | .
COc1cccc(NS(=O)(=O)CC23CCC(CC2=O)C3(C)C)c1 (configuration not stated) | . | i | . | .
Cc1ccc(/C=C(\C#N)C(=O)NC(C)c2ccccc2)o1 (configuration not stated) | 1.5 | i | . | .
CC1CCN(c2nc3ccccc3nc2C(C#N)C(=O)OC2CCCCC2)CC1 (configuration not stated) | . | i | . | .
CC(C)Oc1cccc(C2NC(=O)c3ccccc3O2)c1 (configuration not stated) | . | i | . | .
O=C(NC(=S)Nc1cccc(Cl)c1N1CCCCC1)c1ccco1 | 8.3* | i | i | i | CHO-K1 ctr=44*;KCNQ1 pot spec=-10;KCNQ2 pot confirm=6.2*;Kir21 spec=-29;KCNQ2 W236L pot=i
Cc1cc(Br)ccc1OCC(=O)NNC(=O)C(=O)Nc1ccccc1 | 11* | i | i | 228%* | CHO-K1 ctr=70*;KCNQ1 pot spec=-7;KCNQ2 pot confirm=36*;Kir21 spec=-21;KCNQ2 W236L pot=i
O=C(OCc1ccccn1)c1ccc(COc2ccc3ccccc3c2)o1 | 5.4* | i | i | i | CHO-K1 ctr=-14;KCNQ1 pot spec=-8;KCNQ2 pot confirm=-19;Kir21 spec=-22
OCC1(Cc2ccccc2F)CCCN(Cc2c(F)ccc(F)c2F)C1 (configuration not stated) | . | i | . | .
O=C(CCN1C(=O)C2CCCCC2C1=O)NNC(=O)c1cccc(Cl)c1 (configuration not stated) | 0.27 | i | . | .
O=C(N/N=C/c1ccccn1)c1cc(Br)ccc1O | 7.3* | i | i | 228%* | CHO-K1 ctr=-14;KCNQ1 pot spec=0;KCNQ2 pot confirm=44*;Kir21 spec=-24;KCNQ2 W236L pot=i
Cc1ccc(CN2CCCN(Cc3cc(C)ccc3C)S2(=O)=O)cc1 | 7.3* | i | i | i | CHO-K1 ctr=-26;KCNQ1 pot spec=-20;KCNQ2 pot confirm=-22;Kir21 spec=-27
Cc1nn(-c2ccccc2)c2sc(C(=O)OC3CCOC3=O)cc12 (configuration not stated) | 1.1 | i | . | .
CCOC(=O)Cc1nnc2c(Nc3ccc(Cl)cc3)nc3nonc3n12 | . | i | . | .
CS(=O)(=O)Nc1ccc(C(=O)Nc2ccc(S(=O)(=O)N3CCCC3)cc2)cc1 | 0.66 | i | . | .
CCCOc1ccccc1OCC(=O)Nc1cc(Cl)ccc1-n1cncn1 | . | i | . | .
CCOC(=O)c1cnn(-c2ccccc2)c1-n1cccc1C(=O)C(=O)N(CC)CC | 0.3 | i | . | .
Cc1csc(NC(=O)CSc2nc(C(C)C)nc3ccccc23)n1 | 6.2* | i | . | . | CHO-K1 ctr=18*;KCNQ1 pot spec=-29;KCNQ2 pot confirm=1.0*;Kir21 spec=-70;KCNQ2 W236L pot=i
SMILES | KCNQ2 pot | KCNQ2 block | Kir21 confirm | HEK293 ctr | others
COc1ccc(CCNC(=O)C(C)SCc2ccccc2)cc1 (configuration not stated) | 0.39 | i | 41%* | i
CC(Oc1ccc(F)cc1)C(=O)Nc1cc(S(=O)(=O)N2CCOCC2)ccc1N1CCCC1 (configuration not stated) | 0.16 | i | . | .
Cc1cc(C)c(NC(=S)N(CCc2ccncc2)C(C)C)c(C)c1 | . | i | . | .
COc1ccc(-c2noc(CCCOc3ccc(Cl)cc3Cl)n2)cc1 | . | i | . | .
O=C(Nc1ccc(Cl)cc1)C(Cl)C(=O)c1ccccc1 (configuration not stated) | 0.25 | i | 70%* | i
CCC(=O)N1CCc2cc(S(=O)(=O)N3CCN(c4ccccc4Cl)CC3)ccc21 | 0.1 | i | . | .
CCOC(=O)C1CCN(Cc2c(O)ccc3ccccc23)CC1 | 0.29 | i | 70%* | i
Cc1cc(NC(=O)C(C)SCC(=O)OCc2c(Cl)cccc2Cl)no1 (configuration not stated) | . | i | . | .
O=S(=O)(NCc1csc(-c2cccnc2)n1)c1ccc(Br)cc1 | 0.45 | i | 72%* | i
CCOC(=O)C1(CCc2ccccc2)CCN(Cc2ccn[nH]2)CC1 | . | i | . | .
CC1C(=O)N2CCCc3cc(NC(=O)c4ccccc4C(F)(F)F)cc1c32 (configuration not stated) | . | i | . | .
CCC1Sc2ccc(S(=O)(=O)CCC(=O)NCc3ccco3)cc2NC1=O (configuration not stated) | . | i | . | .
O=C(Cc1nc2ccccc2[nH]1)c1ccc(Cl)cc1 | . | i | . | .
CCCOc1ccc(C(=O)N/N=C/c2c[nH]c3ccc(Br)cc23)cc1 | 0.13 | i | . | .
CCc1cc(-c2n[nH]c(=S)n2C(C)c2ccccc2)cs1 (configuration not stated) | 1.9 | i | 50%* | i
COc1cccc(OC)c1OCCCN1CCC(Cc2ccccc2)CC1 | 0.35 | i | . | .
OCCC1CN(Cc2ccc3c(c2)CCO3)CCN1Cc1ccc(F)cc1 (configuration not stated) | . | i | . | .
CC(C)c1ccc(/C=C(\NC(=O)c2ccccc2)C(=O)NCCN2CCOCC2)cc1 | . | i | . | .
S=c1[nH]c2ccc(Cl)cc2[nH]1 | 1.2 | i | . | .
Cc1ccc(Nc2nc(NCCO)c3ccccc3n2)cc1C | . | i | 28%* | i
CCc1cccc2sc(N3CCN(C(=O)c4ccc([N+](=O)[O-])o4)CC3)nc12 | . | i | . | .
CCn1cc(C(=O)N[C@H](C(=O)NCCO)C(C)C)c(=O)c2cc3c(cc21)OCO3 | 0.83 | i | . | .
O=C1NC(=Nc2ccccc2Cl)S/C1=C\c1ccc(C(=O)O)cc1 | . | i | . | .
